# “And” between values parts separate entries of the source, which are not always exact repeats. Identical values can stand only once. ± gives the standard deviation of the averaged measurements.
# System: Listeria monocytogenes 10403S
# Test: growth inhibition relative to ceftriaxone-alone control; higher = stronger potentiation of ceftriaxone growth inhibition
# Settings: 10 µM; ceftriaxone 1 ug/ml; 12 h
# 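Further: End-point A600 read in BHI broth at 37 °C with 2% DMSO, inhibition computed as (1 − OD with compound plus ceftriaxone ÷ OD with ceftriaxone only) × 100.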
row,Compound,growth inhibition
1,O=C(NOCC(O)CO)c1cc(Br)c(F)c(F)c1Nc1ccc(I)cc1F (stereo not drawn),100 ± 5.2%
2,O=C1NC(=O)[C@@H](c2cn3c4c(cccc24)CCC3)[C@@H]1c1c[nH]c2ccccc12 [ARQ 197 (Tivantinib)],63.3 ± 38%
3,COc1cc(Nc2ncc(F)c(Nc3ccc4c(n3)N(COP(=O)(O)O)C(=O)C(C)(C)O4)n2)cc(OC)c1OC [R788 (Fostamatinib)],12.5 ± 9.9%
4,Oc1cc(O)cc(/C=C/c2ccc(O)c(O)c2)c1 [Piceatannol],29.4 ± 16%
5,CCS(=O)(=O)c1ccc(OC)c(Nc2ncc(-c3cccc(C(C)=O)c3)o2)c1,7.79 ± 2.2%
6,N#Cc1ccc(Oc2nccc(-c3c(-c4ccc(F)cc4)ncn3C3CCNCC3)n2)cc1,-15.2 ± 18%
7,COc1cccc(-n2ncc3c(N/N=C/c4ccc(F)cc4)ncnc32)c1,-3.41 ± 1%
8,COc1cc2ncnc(Nc3ccc4c(cnn4Cc4ccccc4)c3)c2cc1OC,-12.1 ± 18%
9,Cc1nc(Nc2ncc(C(=O)Nc3c(C)cccc3Cl)s2)cc(N2CCN(CCO)CC2)n1,32 ± 20%
10,COc1ccc2cc(-c3c(-c4ccncc4)nc(-c4ccc(S(C)(=O)=O)cc4C)n3C)ccc2c1,-1.1 ± 3.1%
11,COc1cccc(-n2nc(C)c3c(N/N=C(\C)c4ccncc4)ncnc32)c1,-12.5 ± 20%
12,Cc1nnc(-c2ccc(C)c(-c3ccc(C(=O)NCc4ccc(Cl)cc4)cc3)c2)o1,-4.74 ± 3.3%
13,COc1cc2c(Oc3ccc(NC(=O)C4(C(=O)Nc5ccc(F)cc5)CC4)cc3F)ccnc2cc1OCCCN1CCOCC1,80.2 ± 4.3%
14,Nc1nccc(-c2c(-c3ccc(F)cc3)ncn2C2CCC(O)CC2)n1 (stereo not drawn),-2.07 ± 1.6%
15,CNC(=O)CN1CCC(Oc2cc3c(Nc4cccc(Cl)c4F)ncnc3cc2OC)CC1,0.347 ± 1.9%
16,CNC(=O)c1nn(C)c2c1C(C)(C)Cc1cnc(Nc3ccc(N4CCN(C)CC4)cc3)nc1-2,20.7 ± 8.5%
17,COc1ccc2ncn(-c3cc(O[C@H](C)c4ccccc4Cl)c(C(N)=O)s3)c2c1,1.82 ± 0.29%
18,COc1cc(N2CCN(C(C)C)CC2)ccc1Nc1nc(Nc2cccc3ncccc23)c2cc[nH]c2n1,-2.19 ± 2.3%
19,CNC(=O)c1cc(Oc2ccc(NC(=O)Nc3ccc(Cl)c(C(F)(F)F)c3)c(F)c2)ccn1 [Regorafenib (BAY 73-4506)],85.5 ± 3.7%

row,Compound,growth inhibition
1,Cc1cccc(Nc2ncc(-c3ccccc3)o2)c1,-0.369 ± 0.46%
2,Fc1cc(-c2cccc3ncc(-c4cnn(C5CCNCC5)c4)nc23)cc(F)c1CN1CCOCC1,82.1 ± 22%
3,O=C1Nc2ccc(I)cc2C1=Cc1cc(Br)c(O)c(Br)c1,36.9 ± 6%
4,Cn1cc(-c2ccc3ncc(Cc4ccc5ncccc5c4)n3n2)cn1,-1.22 ± 3.1%
5,Cc1cccc(-c2[nH]c(C(C)(C)C)nc2-c2ccc3nccnc3c2)n1,9.73 ± 13%
6,C/C(Nc1ccc(S(N)(=O)=O)cc1)=C1/C(=O)Nc2ccccc21,-3.55 ± 0.8%
7,Nc1nccc(-c2c(-c3ccc(F)cc3)ncn2C2CCNCC2)n1,2.49 ± 6.8%
8,CCn1c(N)c(C(=O)NC)c(=O)c2ccc(C#CC(C)(O)COC)nc21 (stereo not drawn),2.07 ± 6.6%
9,NS(=O)(=O)c1ccc(Nc2cc(-c3cccc(O)c3)n[nH]2)cc1,10.9 ± 3.9%
10,C[C@@H](Oc1cc(-n2cnc3ccc(CN4CCN(C)CC4)cc32)sc1C(N)=O)c1ccccc1C(F)(F)F,88.5 ± 8.4%
11,Nc1nccc(-c2c(-c3ccc(F)cc3)ncn2CCCN2CCOCC2)n1,-1.02 ± 0.073%
12,O=C(Nc1cccc(Nc2ncc(Br)c(NCCc3cnc[nH]3)n2)c1)N1CCCC1,9.34 ± 13%
13,Fc1cccc(COc2ccc(Nc3ncnc4sc(-c5ccco5)cc34)cc2Cl)c1,6.89 ± 3.7%
14,CCCN1CCCC(c2ccc(Nc3nc(Nc4cc(F)ccc4C(N)=O)c4cc[nH]c4n3)c(OC)c2)C1 (stereo not drawn),1.46 ± 6.2%
15,CC1(C)CC(n2cnc(-c3ccc(F)cc3)c2-c2ccnc(N)n2)CC(C)(C)N1,-11.4 ± 8.9%
16,CN1CCC(n2cnc(-c3ccc(F)cc3)c2-c2ccnc(NCCO)n2)CC1,-2.88 ± 2.5%
17,NC(=O)c1ccc(-c2nc(-c3ccccn3)c(-c3ccc4c(c3)OCO4)[nH]2)cc1,-0.443% and 16.4%
18,CN(C)c1ccc2c(c1)/C(=C/Nc1ccc(S(N)(=O)=O)cc1)C(=O)N2,1.99 ± 14%
19,Cc1nn(C)c2cc(N(C)c3ccnc(Nc4cccc(S(N)(=O)=O)c4)n3)ccc12,10.1 ± 1.2%
